Screening results (PubChem BioAssay)
Sampled rows, rich in hits. Any-hit rate of the full collection: about 5.6%.
ALR inh: inhibitors of human sulfhydryl oxidase ALR. P55789. purified ALR, DTT oxidation, H2O2 HRP-luminol luminescence. inhibition, % (test concentration not listed). 290,000 tested, 3.8% active. AID 485317;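 active = mean replicate inhibition above about 79%, with every replicate also reaching it, limit read from the data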
Target sequence (P55789 whole entry, looked up): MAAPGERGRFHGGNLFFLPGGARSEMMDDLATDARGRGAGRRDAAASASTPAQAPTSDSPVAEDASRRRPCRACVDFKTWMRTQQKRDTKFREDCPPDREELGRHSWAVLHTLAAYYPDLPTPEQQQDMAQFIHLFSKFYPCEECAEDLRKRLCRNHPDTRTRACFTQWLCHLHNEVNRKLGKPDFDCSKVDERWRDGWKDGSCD
M18AAP inhibitor: blocks P. falciparum M18 aspartyl aminopeptidase. recombinant PfM18AAP, H-Glu-NHMec fluorogenic cleavage. inhibition, % at 7.35 µM. 290,000 tested, 1.2% active. AID 1822;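 active = inhibition above the campaign mean inhibition over all tested compounds plus 3 SD, cut at about 28% in these data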;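 note: 0% = plate median of test compound wells and 100% = 2 mM ZnCl2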
PfG6PD inh: PfG6PD (Plasmodium falciparum) enzyme inhibition; PfGluPho enzyme, NADPH resazurin-diaphorase fluorescence; inhibition, % at 20 µM; 350,000 tested, 0.78% active; AID 504690;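 active = inhibition reaching at least a set limit at 20 µM in the primary screen, cut at about 59% in these data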;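 note: 0% = DMSO wells with substrate and 100% = DMSO wells lacking glucose-6-phosphate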
PHOSPHO1 block: PHOSPHO1 (human) inhibition | Q8TCT1 | recombinant PHOSPHO1, absorbance phosphatase assay | inhibition, % at 13.3 µM | 290,000 tested, 1.1% active; in the data active = inhibition above about 60%
Target sequence (Q8TCT1 whole entry, looked up): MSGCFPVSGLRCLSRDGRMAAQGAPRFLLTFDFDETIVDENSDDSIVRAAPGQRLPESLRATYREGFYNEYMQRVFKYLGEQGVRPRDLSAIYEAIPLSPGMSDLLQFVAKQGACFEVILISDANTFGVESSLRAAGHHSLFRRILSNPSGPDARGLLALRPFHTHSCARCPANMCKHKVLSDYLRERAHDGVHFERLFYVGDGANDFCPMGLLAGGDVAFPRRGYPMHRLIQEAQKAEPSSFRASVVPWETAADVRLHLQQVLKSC
H9c2 protect: modulators protecting cardiomyocytes from myocardial damage | H9c2 cardiomyocytes, H2O2 injury protection, ATPLite, 2 h | protection from H2O2 cell death, % at 20 µM | 360,000 tested, 0.63% active | AID 588492;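 active = compounds giving at least 50% protection of heart cells from peroxide-induced death in the single-dose screen, raw or plate-pattern-corrected value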;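 note: 0% = DMSO wells with peroxide and 100% = DMSO wells without peroxide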
Numbers without * were called inactive; ? = inconclusive; . = no result shown.

SMILES | ALR inh | M18AAP inhibitor | PfG6PD inh | PHOSPHO1 block | H9c2 protect
Cc1[nH]n(-c2ccccc2)c(=O)c1/C=N/N1C(=O)c2ccc3c4c(ccc(c24)C1=O)CC3 | . | 6 | 8 | -8 | 65*
Cc1cc(C(=O)NNc2ccc(C)c(C)c2)no1 | 99* | 16 | 0 | 6 | -10
O=C(Nc1cccc(Cl)c1)c1nc[nH]c1C(=O)NCCN(CCNC(=O)c1[nH]cnc1C(=O)Nc1cccc(Cl)c1)CCNC(=O)c1[nH]cnc1C(=O)Nc1cccc(Cl)c1 | 10 | . | 0 | . | 28
CC(=O)c1ccc(S(=O)(=O)N2CCN(C(=O)CSc3ccc(F)cc3)CC2)cc1 | -30 | 1 | -17 | 13 | 14
CNc1ccc(Br)cc(C(=O)/C=C/c2ccc3c(c2)OCO3)c1=O | 1 | 28* | 38 | -135 | 43
Cc1ccc(-n2nc(-c3ccc(N)cc3)cc2N)cc1 | 98* | 1 | 0 | -3 | -3
O=C(c1cccc(S(=O)(=O)N2CCCc3ccccc32)c1)N1CCN(c2ccccc2)CC1 | 0 | . | 14 | . | 2
CN(C)S(=O)(=O)c1cccc(NC(=S)N/N=C/c2ccco2)c1 | 17 | 13 | -3 | 4 | 6
O=C(CCNC(=O)c1ccc(Br)cc1)NCc1ccccn1 | 1 | . | 2 | . | -3
O=C(COC(=O)c1c2c(nc3ccccc13)/C(=C/c1cccc([N+](=O)[O-])c1)CCC2)NC1CCS(=O)(=O)C1 (configuration not stated) | -11 | -2 | 11 | -14 | 59*
CCOc1ccc(NC(=O)CSc2ncn[nH]2)cc1 | -8 | 5 | 1 | 14 | 3
CC1CC(OC(=O)C2CCN(S(=O)(=O)c3ccc(F)cc3)CC2)C(=O)O1 (configuration not stated) | . | . | 4 | . | 9
CCOc1ccccc1NC(=O)c1oc2ccccc2c1NC(=O)C1CC1 | -18 | 6 | 12 | 27 | 7
CN(C)C(=O)CSc1nc2ccccc2c(=O)[nH]1 | -5 | 2 | 0 | 12 | 81*
COc1cc(/C=N/NC(=O)CC(=O)NC2CCCCC2)ccc1O | 99* | -3 | -5 | 46 | 0
Cc1ccc(C(C[N+](=O)[O-])Sc2ccc(N)cc2)cc1 (configuration not stated) | . | 16 | 55 | 47 | -13
CC1=C(C)CC2(SC1)C(=O)N(c1ccccc1)N=C2N (configuration not stated) | 94* | 14 | -9 | -29 | -2
COc1cc([N+](=O)[O-])cc(CN2CCCCC2)c1O | 98* | -3 | 0 | 4 | -1
CN(C)CCn1c2c(c(SCC(=O)Nc3ccc4c(c3)OCCO4)nc1=O)CCCC2 | 97* | . | 6 | . | 8
C=CCN(c1ccccc1)S(=O)(=O)c1cccc(C(=O)NCc2ccco2)c1 | 4 | . | 6 | . | -2
CSC1=NC=C(C#N)C2=NC(c3c(Cl)cccc3Cl)NN12 (configuration not stated) | . | . | . | . | 2
C=CCNc1nc(C(=O)OCC(=O)c2ccc(Cl)cc2)cs1 | 98* | . | 18 | . | -3
COc1cc(/C=C2\SC(=S)N(NC(=O)c3cccnc3)C2=O)ccc1O | 99* | 6 | -52 | -35 | -4
COCCCNC(=O)c1c(NC(=O)c2cccs2)sc2c1CCCC2 | 86* | 0 | -1 | 38 | 3
COc1ccc(S(=O)(=O)Cc2ccc(C(=O)N3CCc4ccccc4C3)o2)cc1 | 97* | -3 | -8 | 1 | 5
SMILES | ALR inh | M18AAP inhibitor | PfG6PD inh | PHOSPHO1 block | H9c2 protect
Cc1ccc(C(=O)CSc2nc3ccccc3c(=O)[nH]2)cc1 | 0 | 4 | -11 | -14 | 47*
Cc1ccc(C)c(SCC(=O)NC(=O)NC2CCCC2)c1 | . | . | -15 | . | 0
O=C1c2ccccc2C(=O)C1(O)O | -46 | . | . | . | .
COc1ccccc1NC(=O)C1Cc2ccccc2CN1C(=O)c1ccco1 (configuration not stated) | . | 11 | 19 | 36 | -1
CC(NC(=O)C(=O)N1CCOCC1)C(c1cccs1)N1CCN(c2ccc(F)cc2)CC1 (configuration not stated) | 98* | 7 | -17 | 49 | -4
Cc1cccc(Nc2nc(N)nc(CN3CCN(c4ccccc4)CC3)n2)c1 | 80* | 2 | -4 | -5 | 14
Cc1ccc(C(=O)C2CCN(CC(=O)Nc3ccc(N(C)C)cc3)CC2)cc1 | 98* | 4 | 10 | 31 | -11
Cc1ccc(-c2cn(CCN)c(-c3ccc(Cl)nc3)n2)cc1 | 20 | . | -10 | . | 8
Cc1ccc(NC(=O)c2cc(N3C(=O)CCC3=O)ccc2N2CCOCC2)cc1 | -4 | -3 | -17 | 48 | -4
CCn1c(O)c(/C=N/N=C2CCCC2)c2ccc(C3=NNC(=O)CC3)cc21 | 22 | 16 | 7 | 0 | 57*
COc1cccc(CNC(=O)c2ccc(S(=O)(=O)N3CCCCC3)cc2)c1 | . | . | 12 | . | -2
O=C(CCS(=O)(=O)c1ccc(Br)cc1)NC1CCCCCC1 | 4 | 7 | -14 | 8 | -4
COc1ccc(/C=N/NC(=O)CCc2c(C)n[nH]c2C)cc1O | 99* | 3 | 0 | 14 | 0
C=CCn1c(=S)[nH]c2scc(-c3ccc(C)o3)c2c1=O | 98* | -68 | 0 | -96 | 14
Cc1[nH]n(C(N)=S)c(=O)c1N=Nc1cccc([N+](=O)[O-])c1C | 98* | 4 | 10 | . | -5
CC(=O)Nc1ccc(S(=O)(=O)NCCC(=O)OCC(=O)N2CCN(C(=O)c3ccco3)CC2)cc1 | 0 | 0 | 1 | -52 | 2
Cc1cc(C)c(C)c(S(=O)(=O)N2C(=S)NC(=O)C2C(C)C)c1C (configuration not stated) | 96* | 5 | 19 | -22 | 2
O=C(O)c1ccc(S(=O)(=O)Nc2ccc(O)c(Sc3nc4ccccc4s3)c2)cc1 | 100* | 20 | -10 | 23 | 12
Cc1cc(NC(=O)COC(=O)C2CSC3(C)CCC(=O)N23)ccc1Br (configuration not stated) | 48 | . | 29 | . | -9
CCOc1ccc(S(=O)(=O)NC2CCCCCC2)cc1 | . | -4 | 0 | -20 | -6
N#Cc1c(Cl)nc2c(c1C#N)CCCC2 | 97* | -1 | 3 | 28 | -2
O=C(C1CC(=O)N(c2ccc(F)c(Cl)c2)C1)N1CCOCC1 (configuration not stated) | . | . | -5 | . | -3
O=C(COC(=O)COc1ccc(Nc2ccccc2)cc1)NCc1ccco1 | 100* | 22 | 2 | 9 | 6
COc1cccc(/C=N/n2c(-c3n[nH]c4c3CCC4)n[nH]c2=S)c1O | 97* | 12 | 43 | 47 | 50
Cc1cc(C)n(-c2ccc(NC(=O)C3CCN(Cc4ccccn4)CC3)cc2)n1 | 2 | -4 | 0 | 34 | 1
CC(C(Sc1ccccc1N)c1ccccc1)[N+](=O)[O-] (configuration not stated) | ? | 31* | 57 | 53 | -11
CCCC(=O)Nc1ccc(-c2csc(N/N=C\c3ccncc3)n2)cc1 | 98* | 17 | 46 | 14 | 2
C=CCN(C(=O)Cn1c(C(=O)OC)cc2oc(C)cc21)c1ccccc1 | 3 | -1 | -5 | 74* | 4
COc1ccc(NC(=O)CSc2nc(O)cc(=O)n2-c2ccc(OC)cc2)cc1 | 99* | 4 | -17 | 40 | 5
CCCC(=O)Nc1cccc(C(=O)Nc2ccccc2OCC)c1 | -2 | 0 | . | -5 | .
